# MCF10A rerep: inducers of DNA re-replication in MCF 10A breast cells; MCF 10A DNA re-replication, Hoechst nuclear intensity, 48 h; Potency, µM (series often up to 46.1 µM), usual class: activators; AID 624296; actives 2.9% (n = 350,000); further: nearly all actives have a fitted effect of over 50% in size
# BCR signal inh: inhibitors of chronic active B-cell receptor signaling | ABC-DLBCL IkBa-CBG/CBR reporter, luminescence ratio, 4 h | Potency, µM (highest dose often 46.1 µM), hits mostly inhibitors | actives 0.05% (n = 340,000); active means well fitted inhibition curve with a large enough effect in the signal ratio, with a control signal flat, not every such curve was filed as active; inconclusive means small, poorly fitted or top-dose-only effect, or effect the other way, or a change in a side signal; the % refers to the signal ratio
#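 TMD8 human ABC-DLBCL cells with doxycycline-inducible IκBα–green luciferase fusion and unfused red luciferase, in 0.5% FBS medium; compounds up to 46 uM, 4 h at 37C. Green/red luminescence ratio, filter-overlap corrected, fitted to concentration-response curves.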
# IL-1B inflam inh: inhibitors of inflammasome signaling (IL-1 beta secretion) | activity change, % at 57.5 µM | AID 743279 | THP-1 LPS/ATP IL-1B secretion, AlphaLISA, 16 h; active compounds read low | actives 4.7% (n = 360,000); in the data active means activity change below about -50%; inconclusive means mostly about -30% to -49%
#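 THP-1 cells pretreated 1 hr with compounds (up to 57.5 uM final), then stimulated with LPS (250 ng/mL final) plus ATP (1.25 mM final); secreted IL-1B measured by AlphaLISA after 16 hr, decreased signal indicating inhibition.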
# DT40 TDP1 CPT: DT40-hTDP1 cell growth loss with CPT | chicken DT40 Tdp1-/-;hTDP1 cells + 20 nM CPT, ATP luminescence, 48 h | actives 12% (n = 420,000) | Potency, µM (series often up to 46.2 µM), usual class: inhibitors; further: nearly all actives have a fitted effect of over 55% in size
#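 Chicken DT40 Tdp1-/- cells stably complemented with human TDP1 were seeded at 400 cells/well in medium containing 20 nM camptothecin, exposed to pin-transferred compounds, and grown at 37 °C for at least 48 hr. Viability was read as ATP luminescence.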
# TDP1 cell noCPT: qHTS for Inhibitors of human tyrosyl-DNA phosphodiesterase 1 (TDP1): qHTS in cells in absence of CPT; DT40 Tdp1-/- hTDP1 cells, no CPT, ATP luminescence, 48 h; Potency, µM (highest dose often 46.2 µM), most hits filed as inhibitors; actives 15% (n = 420,000); AID 686978, 2013; further: nearly all actives have a fitted effect of over 55% in size
#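 Seeded 400 DT40-hTDP1 cells/well (vehicle DMSO, no 20 nM CPT); pinned compounds; ≥48 hr at 37 °C; CellTiter-Glo luminescence as viability measure.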
# SW480 rerep: induces DNA re-replication in SW480 colon adenocarcinoma cells | SW480 DNA re-replication, Hoechst DNA content imaging, 48 h | Potency, µM (series often up to 46.1 µM), hits mostly activators | actives 1.8% (n = 340,000) | AID 624297; further: nearly all actives have a fitted effect of over 55% in size
#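 Readout is total intensity of Hoechst-stained nuclei, excited at 405 nm and collected at 500-530 nm. Compound treatment lasted 48 hr at 37 C in 5% CO2 before staining.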
# Numbers stand for hits; n = inactive; u = inconclusive; x = not tested or not shown; [ ] = another dose, or the depositor's remark. Most compounds without a hit are left out; they make up all but 19% or so of the library. Unless noted, the call rests on the fitted dose curve; in most records, active means well fitted curve in the direction sought with a large enough effect; inconclusive means small, poorly fitted or top-dose-only effect, or another doubt; inactive means no such curve, though single readings can be large; an effect the other way counts as inactive or inconclusive.
SMILES,MCF10A rerep,BCR signal inh,IL-1B inflam inh,DT40 TDP1 CPT,TDP1 cell noCPT,SW480 rerep
CCc1nc(SCC(=O)c2ccccc2)c2ccccc2n1,u,u,u,u,13µM,n
CCOC(=O)C(C)Sc1nc(=O)n2cc(C)ccc2n1 (stereo not drawn),n,n,-101,n,n,n
COc1cc(/C=C2\SC(=S)N(NC(=O)c3ccc(O)c(OC)c3)C2=O)ccc1O,n,n,n,n,n,n
CN(c1ccc(F)cc1)S(=O)(=O)c1ccc(Cl)c(C(=O)NC2(C)CCS(=O)(=O)C2)c1 (stereo not drawn),n,n,n,n,u,n
CCc1ccc(C(C)NC(=S)NC2CCCCC2)cc1 (stereo not drawn),u,n,n,u,u,u
CC[C@H](C)[C@@H]1OC(=O)[C@@H](C)[C@@H](CC)NC(=O)[C@H](C)N(C)C(=O)C(C)(C)C(=O)C(C)NC(=O)[C@H](Cc2ccccc2)N(C)C(=O)[C@H](C(C)C)N(C)C(=O)CNC(=O)[C@H](CC(C)C)N(C)C(=O)CNC1=O (stereo partly drawn),x,x,n,0.13µM,0.18µM,x
O=C(Nc1ccc(Cl)cc1)C1CCCN(c2ncnc3c2nc2n3CCCCC2)C1 (stereo not drawn),16.4µM,n,-59.4,23.1µM,18.4µM,n
CCCCCCn1cc(CN2CC(N3CCN(CCO)CC3)CS2(=O)=O)nn1 (stereo not drawn),x,x,n,n,n,x
O=P(c1ccccc1)(c1ccccc1)C(O)c1cccs1 (stereo not drawn),x,x,n,n,u,x
N#Cc1c(NC(=O)C2CC(c3c(F)cccc3Cl)=NO2)sc2c1CCC2 (stereo not drawn),u,n,n,u,0.21µM,n
FC(F)C(F)(F)Oc1cccc(Nc2nccn3c(-c4cccc5ccccc45)cnc23)c1,x,x,n,16µM,u,x
Cc1nn(Cc2ccc(Cl)cc2)c(C)c1NC(=O)c1cc(-c2ccco2)on1,23µM,n,n,13µM,23µM,n
CCCNS(=O)(=O)c1cc(Br)cc2c1N(C(=O)CC)CC2,n,n,n,n,n,n
c1ccc(CCNCCOc2ccccc2)cc1,n,n,n,n,n,n
O=C(NC1CCCc2ccccc21)C1CCN(C(=O)c2sccc2-n2cccc2)CC1 (stereo not drawn),n,n,n,15µM,u,n
CC(CCc1ccc(O)cc1)NCCc1ccc(O)c(O)c1 (stereo not drawn),n,x,u,27µM,15µM,u
Cc1ccc(NS(=O)(=O)c2ccc(-c3cc(C)no3)cc2)c(C)c1,x,x,x,4.6µM,5.8µM,x
COc1ccc(-c2csc(NC(=O)C3CSC4(C)CCC(=O)N34)n2)cc1 (stereo not drawn),n,n,n,n,n,u
COc1ccc2nc(NC(=O)c3nc(SCc4ccccc4F)ncc3Cl)sc2c1,x,x,x,n,n,x
Cc1ccc(C(=O)NCc2cccnc2)cc1S(=O)(=O)Nc1ccccc1,n,u,n,n,n,n
COc1ccc(OC)c(-c2csc(-c3c(N)c(C(=O)c4ccc(Cl)cc4)n4ccccc34)n2)c1,x,x,x,n,n,x
CC(C)CC1NC(=S)N(C2CCCCC2)C1=O (stereo not drawn),16µM,n,n,8.2µM,15µM,u
COc1cccc(CNC(=O)c2sc3nc(C)cc(C)c3c2-n2cccc2)c1OC,x,x,x,23.1µM,u,x
CN(C(=O)c1cccc(NC(=O)Cc2cccc(NC(=O)C3CCCN(C(=O)C4CCC4)C3)c2)c1)C1CCC1 (stereo not drawn),n,x,n,u,23µM,n
CC[C@@H](C)[C@H](CN[C@H](CNC)C(C)C)NC[C@@H](C)c1ccc(CC(C)C)cc1,u,u,n,1.5µM,1.5µM,u
Cc1cccc(-c2nc(C#N)c(NC3CCCCC3)o2)c1,u,n,u,n,u,n
COc1ccccc1NC(=O)c1cc(S(=O)(=O)NC2CCCC2)ccc1F,n,n,u,u,n,n

# Compound activity: PubChem, National Center for Advancing Translational Sciences (NCATS)
